Assay results as given in PubChem BioAssay (NCATS).
A number with no mark means an inactive call. Records with an inconclusive call do not appear. A call without a number means that no potency is given here. Active and inactive are the calls of the source. Unless noted, calls come from the whole dose curve; as a rule, active = well fitted curve in the direction sought with a large enough effect; inconclusive = small, poorly fitted or top-dose-only effect, or another doubt; inactive = no such curve, though single readings can be large; an effect the other way counts as inactive or inconclusive.

Columns and labels:
[1] = AP1 Signaling Pathway (AID 357; active = well fitted curve in either direction with a large enough effect, not every such curve was filed as active); conditions: ME-180 AP-1-bla reporter, EGF-induced, beta-lactamase ratio, 5 h; at 7.69 µM (top of the series) unless noted
Method in brief: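 AP-1-bla ME-180 cells with beta-lactamase reporter under AP-1 response element, stimulated with EC50 EGF; compounds titrated, 5 hours at 37 degrees Celsius. CCF4 read at 460/530 nm ratio; positive and negative modulators judged by AC50.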

[2] = biological target: Cytochrome P450 1A2 (Homo sapiens) (UniProt P05177); assay: p450-cyp1a2 (AID 410; calls by dose curve; note: potency is the fitted concentration of half-maximal effect)
Cytochrome P450 1A2 (Homo sapiens), sequence (P05177 whole entry, looked up): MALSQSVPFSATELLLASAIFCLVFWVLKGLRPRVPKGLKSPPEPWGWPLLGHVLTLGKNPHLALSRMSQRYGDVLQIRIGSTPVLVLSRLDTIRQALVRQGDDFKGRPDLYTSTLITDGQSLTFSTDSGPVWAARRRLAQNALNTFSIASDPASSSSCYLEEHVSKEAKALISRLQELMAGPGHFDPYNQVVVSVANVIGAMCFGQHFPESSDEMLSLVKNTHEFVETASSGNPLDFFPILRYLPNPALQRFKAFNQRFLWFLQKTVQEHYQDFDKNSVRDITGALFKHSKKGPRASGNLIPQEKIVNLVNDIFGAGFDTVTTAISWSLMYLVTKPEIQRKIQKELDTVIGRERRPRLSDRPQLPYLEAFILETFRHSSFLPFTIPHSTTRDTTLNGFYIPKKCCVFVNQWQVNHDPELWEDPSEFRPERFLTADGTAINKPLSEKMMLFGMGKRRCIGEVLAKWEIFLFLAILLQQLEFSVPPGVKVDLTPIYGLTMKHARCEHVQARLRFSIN
Method in brief: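 20nM CYP1A2 with 100uM Luciferin-ME (at Km) in 100mM KPO4; compound preincubated 10 min, NADPH regeneration added, 60 min at room temperature. Luciferin quantified by luminescence after detection reagent; normalized to 57 uM furafylline.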

[3] = NFAT Signaling Pathway (AID 444; active = well fitted curve in either direction with a large enough effect, not every such curve was filed as active;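 note: carbachol stimulus at about its EC50 of 1 µM final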); conditions: Jurkat NFAT-bla M1, carbachol, beta-lactamase ratio, 5 h; at 7.69 µM (top of the series) unless noted
Method in brief: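 Jurkat cells with NFAT-driven β-lactamase reporter and co-expressed M1 receptor, stimulated with carbachol (final 1 uM, ~EC50), compound titration, 5 h at 37 °C. CCF4 loaded 1 h at RT; 460/530 nm ratio gave %activity and AC50.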

[4] = Stat Signaling Pathway (AID 446; active = well fitted curve in either direction with a large enough effect, not every such curve was filed as active;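 note: ME-180 cervical cancer cells given 40 pM IL-6 alongside compound; SIE-controlled beta-lactamase reporter measured as 460/530 nm FRET emission ratio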); conditions: ME-180 SIE beta-lactamase reporter, IL-6 stimulated, 5 h; at 7.69 µM (top of the series) unless noted
Method in brief: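 IL-6/STAT signaling read in ME-180 cells via an SIE beta-lactamase reporter. Stimulus was 40 pM IL-6 (its AC50) for 5 hrs, so both activation and inhibition register.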

[5] = biological target: Glucocorticoid receptor (Homo sapiens) (UniProt P04150); assay: GR-GFP Redistribution (AID 450;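 active = compounds whose dose series gives a full or clear partial fitted curve of increased nuclear translocation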; note: potency is the fitted concentration of half-maximal effect); conditions: U2OS GR-GFP nuclear translocation, laser cytometry, 2 h
Glucocorticoid receptor (Homo sapiens), sequence (P04150 whole entry, looked up, the tested form may be a part): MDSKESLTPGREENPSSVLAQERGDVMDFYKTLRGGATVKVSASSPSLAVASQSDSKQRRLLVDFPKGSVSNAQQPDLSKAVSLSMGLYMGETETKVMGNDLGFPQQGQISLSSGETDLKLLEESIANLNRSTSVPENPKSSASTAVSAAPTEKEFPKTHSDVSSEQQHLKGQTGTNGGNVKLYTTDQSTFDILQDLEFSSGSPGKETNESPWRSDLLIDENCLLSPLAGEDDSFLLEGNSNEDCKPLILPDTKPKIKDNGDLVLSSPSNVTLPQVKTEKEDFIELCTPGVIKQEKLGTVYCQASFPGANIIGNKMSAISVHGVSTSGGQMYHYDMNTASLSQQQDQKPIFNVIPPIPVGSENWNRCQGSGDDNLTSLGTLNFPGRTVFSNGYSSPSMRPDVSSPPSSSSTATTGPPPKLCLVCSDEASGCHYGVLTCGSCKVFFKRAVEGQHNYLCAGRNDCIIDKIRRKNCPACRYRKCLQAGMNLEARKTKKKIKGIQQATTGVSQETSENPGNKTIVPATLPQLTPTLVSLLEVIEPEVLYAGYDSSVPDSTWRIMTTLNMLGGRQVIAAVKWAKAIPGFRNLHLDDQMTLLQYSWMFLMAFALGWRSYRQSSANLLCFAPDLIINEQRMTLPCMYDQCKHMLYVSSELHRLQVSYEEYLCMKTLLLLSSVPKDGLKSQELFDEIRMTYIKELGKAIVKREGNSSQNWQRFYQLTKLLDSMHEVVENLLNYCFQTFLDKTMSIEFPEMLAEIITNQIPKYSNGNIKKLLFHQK

[6] = biological target: Glucocorticoid receptor (Homo sapiens) (UniProt P04150); assay: GR-EFC Redistribution (AID 451; calls by dose curve; note: potency is the fitted concentration of half-maximal effect); conditions: CHO-K1 GR-EFC translocation, beta-gal luminescence, 2 h
Method in brief: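 CHO-K1 cells expressing nuclear EA and GR-ED fragments of b-gal; compounds titrated up to 46 uM final, 2 h at 37 C. GR nuclear translocation read as complemented b-gal luminescence after 1 h RT detection.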

[7] = biological target: Mitogen-activated protein kinase 10 (Mus musculus) (UniProt Q61831); assay: JNK3 AlphaScreen Assay (AID 530; active = well fitted curve in either direction with a large enough effect, not every such curve was filed as active;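 note: kinase came from lysate of stimulated human HepG2 cells; signal reports phosphorylation of biotinylated GST-cJun 1-79 at Ser73 with 10 µM ATP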)
Method in brief: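 Pre-activated (IL-1β/TNFα) JNK3 in HepG2 lysates phosphorylates biotin-GST-cJun(1-79), 10 uM ATP; anti-phospho-cJun(Ser73) AlphaScreen read at room temperature, pH 7.6 Tris buffer. Compounds pre-incubated 15 min as titrations.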

[8] = biological target: Cytochrome P450 3A4 (Homo sapiens) (UniProt P08684); assay: qHTS Assay for Inhibitors and Substrates of Cytochrome P450 3A4 (AID 884); note: potency is the fitted concentration of half-maximal effect; nearly all actives have a fitted effect of over 50% in size
Cytochrome P450 3A4 (Homo sapiens), sequence (P08684 whole entry, looked up): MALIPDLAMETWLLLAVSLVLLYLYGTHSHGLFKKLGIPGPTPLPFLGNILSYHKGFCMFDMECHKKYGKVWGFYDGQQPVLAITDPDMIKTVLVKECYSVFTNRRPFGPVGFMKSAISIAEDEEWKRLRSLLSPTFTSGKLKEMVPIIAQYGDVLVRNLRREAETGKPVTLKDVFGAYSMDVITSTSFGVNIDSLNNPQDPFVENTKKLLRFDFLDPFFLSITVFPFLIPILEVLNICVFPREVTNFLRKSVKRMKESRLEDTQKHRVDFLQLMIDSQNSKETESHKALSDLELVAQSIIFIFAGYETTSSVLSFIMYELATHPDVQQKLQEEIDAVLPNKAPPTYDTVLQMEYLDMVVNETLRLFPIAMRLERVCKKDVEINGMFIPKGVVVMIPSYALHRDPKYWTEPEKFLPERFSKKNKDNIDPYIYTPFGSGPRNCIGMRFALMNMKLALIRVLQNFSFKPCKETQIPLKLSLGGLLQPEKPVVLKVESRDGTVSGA
Method in brief: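 20 nM human CYP3A4 with 25 uM Luciferin-PPXE (at KM) in 200 mM KPO4, preincubated 10 min with compound; NADPH regeneration started a 60 min RT reaction. Luciferin detected by luminescence, normalized to 57 uM ketoconazole as full inhibition.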

[9] = biological target: Cytochrome P450 3A4 (Homo sapiens) (UniProt P08684); assay: qHTS Assay for Activators of Cytochrome P450 3A4 (AID 885); note: nearly all actives have a fitted effect of over 65% in size
Method in brief: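 Quantitative HTS format: compounds preincubated with 20nM human CYP3A4 and Luciferin-PPXE substrate at KM, reaction started by NADPH regeneration, stopped after 60 min, luciferase luminescence read 20 min later.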

[10] = biological target: Dual specificity protein kinase CLK4 (Homo sapiens) (UniProt Q9HAZ1); assay: qHTS Assay for Inhibitors of CDC-like Kinase 4 (Kinase-Glo Assay) (AID 1770); note: nearly all actives have a fitted effect of over 65% in size; note: potency is the fitted concentration of half-maximal effect
Dual specificity protein kinase CLK4 (Homo sapiens), sequence (Q9HAZ1 whole entry, looked up): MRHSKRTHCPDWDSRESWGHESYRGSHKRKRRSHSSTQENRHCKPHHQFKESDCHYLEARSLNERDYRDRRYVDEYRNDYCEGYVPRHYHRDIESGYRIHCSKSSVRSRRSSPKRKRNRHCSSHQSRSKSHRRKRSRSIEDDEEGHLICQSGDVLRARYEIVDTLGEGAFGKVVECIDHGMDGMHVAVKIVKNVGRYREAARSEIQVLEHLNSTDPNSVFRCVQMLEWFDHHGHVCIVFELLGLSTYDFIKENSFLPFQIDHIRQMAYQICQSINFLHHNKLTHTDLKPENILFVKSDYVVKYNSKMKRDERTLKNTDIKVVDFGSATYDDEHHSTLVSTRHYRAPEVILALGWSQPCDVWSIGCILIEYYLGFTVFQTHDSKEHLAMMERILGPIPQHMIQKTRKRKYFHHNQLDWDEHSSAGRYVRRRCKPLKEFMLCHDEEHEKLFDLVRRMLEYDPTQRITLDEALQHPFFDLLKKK
Method in brief: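 Recombinant human Clk4 (25 nM) phosphorylated RS repeat peptide (100 uM) with 1 uM ATP in Tris pH 7.5/MgCl2/EGTA/DTT/Triton buffer for 4.5 h at room temperature. Residual ATP was quantified by Kinase-Glo luciferase luminescence.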

[11] = biological target: Dual specificity protein kinase CLK4 (Homo sapiens) (UniProt Q9HAZ1); assay: qHTS Assay for Inhibitors of CDC-like Kinase 4 (ADP-Glo Assay) (AID 1771); note: nearly all actives have a fitted effect of over 70% in size; note: potency is the fitted concentration of half-maximal effect
Method in brief: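 25 nM Clk4 with 100 uM RS repeat peptide and 1 uM ATP (final) in buffer with 2 mM MgCl2, 0.5 mM EGTA, 2.5 mM DTT, 0.01% Triton X-100; 1 h at room temperature; ADP-Glo luminescence for ADP formed.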

[12] = biological target: Dual specificity protein kinase CLK4 (Homo sapiens) (UniProt Q9HAZ1); assay: qHTS Assay for Inhibitors of CDC-like Kinase 4 (ADP-FP Assay) (AID 1795); note: nearly all actives have a fitted effect of over 60% in size; note: potency is the fitted concentration of half-maximal effect
Method in brief: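 Recombinant human Clk4 (6.25 nM) phosphorylated RS repeat peptide (100 uM) with 1 uM ATP in Tris pH 7.5/MgCl2/EGTA/DTT/Triton buffer for one hour. ADP was quantified by Transcreener competitive fluorescence polarization against an ADP calibration curve.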

[13] = biological target: Ubiquitin carboxyl-terminal hydrolase 1 (Homo sapiens) (UniProt O94782); assay: Inhibitors of USP1/UAF1: Pilot qHTS (AID 504865);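 note: rhodamine fluorescence freed from ubiquitin-rhodamine substrate followed over time; top concentration of the series differs between compounds; nearly all actives have a fitted effect of over 35% in size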
Ubiquitin carboxyl-terminal hydrolase 1 (Homo sapiens), sequence (O94782 whole entry, looked up): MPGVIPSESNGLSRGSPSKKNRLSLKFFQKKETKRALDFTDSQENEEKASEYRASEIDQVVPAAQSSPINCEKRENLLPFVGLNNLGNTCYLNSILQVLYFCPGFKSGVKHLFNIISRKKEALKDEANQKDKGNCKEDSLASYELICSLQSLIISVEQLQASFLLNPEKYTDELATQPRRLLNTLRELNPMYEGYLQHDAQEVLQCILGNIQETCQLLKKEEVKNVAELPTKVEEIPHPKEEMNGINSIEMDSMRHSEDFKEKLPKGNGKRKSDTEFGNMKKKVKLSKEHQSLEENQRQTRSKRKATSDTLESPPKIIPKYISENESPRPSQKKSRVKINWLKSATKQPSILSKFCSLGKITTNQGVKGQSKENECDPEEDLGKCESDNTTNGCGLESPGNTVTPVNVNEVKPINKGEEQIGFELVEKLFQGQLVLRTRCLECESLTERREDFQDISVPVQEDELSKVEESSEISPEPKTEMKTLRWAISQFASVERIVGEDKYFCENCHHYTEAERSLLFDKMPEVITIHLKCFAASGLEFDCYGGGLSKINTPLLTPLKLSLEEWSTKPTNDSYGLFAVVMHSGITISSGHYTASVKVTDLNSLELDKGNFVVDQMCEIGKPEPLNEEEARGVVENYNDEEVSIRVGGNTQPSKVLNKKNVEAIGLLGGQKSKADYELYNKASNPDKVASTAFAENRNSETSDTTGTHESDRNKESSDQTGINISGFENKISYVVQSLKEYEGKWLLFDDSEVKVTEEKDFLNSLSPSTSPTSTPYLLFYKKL
Method in brief: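 USP1/UAF1 complex (1nM) preincubated with compound 15 min at room temperature, then Ub-Rho substrate (150nM final) added. Fluorescence read kinetically at 480/540 nm, 6 reads every 60 seconds. Buffer: 50mM HEPES pH 7.8, 0.5mM EDTA, 0.1 mg/ml BSA, 1mM TCEP, 0.01% Tween-20.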

[14] = Primary qHTS for small molecule stabilizers of the endoplasmic reticulum resident proteome: Secreted ER Calcium Modulated Protein (SERCaMP) assay (AID 1508630)
Method in brief: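 GLuc-SERCaMP-expressing SH-SY5Y cells, pretreated 16 h with compound, are challenged with thapsigargin to empty ER calcium stores; after 4 h, coelenterazine is added directly to the medium and luminescence is imaged.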

[15] = biological target: 3',5'-cyclic-AMP phosphodiesterase 4B (Homo sapiens) (UniProt Q07343); assay: qHTS Assay for Inhibitors of PDE-IV (AID 607; active = well fitted activation curve with a large enough effect in the main read-out, with a control signal flat, not every such curve was filed as active)
3',5'-cyclic-AMP phosphodiesterase 4B (Homo sapiens), sequence (Q07343 whole entry, looked up): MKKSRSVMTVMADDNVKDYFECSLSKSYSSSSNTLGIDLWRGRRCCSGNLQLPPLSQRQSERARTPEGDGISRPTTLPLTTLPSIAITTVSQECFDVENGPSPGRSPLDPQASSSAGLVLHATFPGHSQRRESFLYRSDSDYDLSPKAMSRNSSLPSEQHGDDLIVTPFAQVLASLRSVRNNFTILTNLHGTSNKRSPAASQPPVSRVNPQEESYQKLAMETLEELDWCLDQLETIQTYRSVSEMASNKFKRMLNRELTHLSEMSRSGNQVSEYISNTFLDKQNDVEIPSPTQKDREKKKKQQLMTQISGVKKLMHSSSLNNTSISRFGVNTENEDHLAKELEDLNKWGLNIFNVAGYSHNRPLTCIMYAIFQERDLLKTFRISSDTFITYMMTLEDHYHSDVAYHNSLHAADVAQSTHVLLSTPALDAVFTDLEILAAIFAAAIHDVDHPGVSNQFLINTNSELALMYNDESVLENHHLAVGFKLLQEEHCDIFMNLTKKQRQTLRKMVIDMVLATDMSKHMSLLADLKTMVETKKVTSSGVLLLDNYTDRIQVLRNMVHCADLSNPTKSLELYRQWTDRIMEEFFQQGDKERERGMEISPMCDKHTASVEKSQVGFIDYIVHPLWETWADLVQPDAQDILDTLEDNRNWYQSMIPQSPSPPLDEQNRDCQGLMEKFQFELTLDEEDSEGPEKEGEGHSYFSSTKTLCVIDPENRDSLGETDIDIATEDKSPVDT
Method in brief: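 Live HEK293 cells with a modified cyclic nucleotide-gated (CNG) channel report intracellular cAMP via membrane-potential dye fluorescence (ex 535/em 590 nm). Endogenous PDE-IV was targeted. Compounds were tested at up to 22.9 uM final; RO 20-1724 100 uM served as control.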

[16] = qHTS Assay for Identification of Small Molecule Agonists for Hypoxia Response Element Signaling Pathway (AID 914; active = well fitted activation curve with a large enough effect in the signal ratio, with a control signal flat, not every such curve was filed as active; the % refers to the signal ratio; note: potency is the fitted concentration of half-maximal effect); conditions: ME-180 HRE-bla reporter, beta-lactamase ratio, CoCl2, 17 h; activation: hits give high values
Method in brief: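 ME-180 cells carrying an HRE-driven beta-lactamase reporter were treated with compounds in a titration series plus an EC50 level of CoCl2 for 17 h at 37 degrees Celsius; CCF4 readout as the 460nm/530nm ratio gave AC50 values.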

[17] = biological target: Cytochrome P450 2C19 (Homo sapiens) (UniProt P33261); assay: qHTS Assay for Inhibitors and Substrates of Cytochrome P450 2C19 (AID 899); note: potency is the fitted concentration of half-maximal effect; nearly all actives have a fitted effect of over 60% in size
Cytochrome P450 2C19 (Homo sapiens), sequence (P33261 whole entry, looked up): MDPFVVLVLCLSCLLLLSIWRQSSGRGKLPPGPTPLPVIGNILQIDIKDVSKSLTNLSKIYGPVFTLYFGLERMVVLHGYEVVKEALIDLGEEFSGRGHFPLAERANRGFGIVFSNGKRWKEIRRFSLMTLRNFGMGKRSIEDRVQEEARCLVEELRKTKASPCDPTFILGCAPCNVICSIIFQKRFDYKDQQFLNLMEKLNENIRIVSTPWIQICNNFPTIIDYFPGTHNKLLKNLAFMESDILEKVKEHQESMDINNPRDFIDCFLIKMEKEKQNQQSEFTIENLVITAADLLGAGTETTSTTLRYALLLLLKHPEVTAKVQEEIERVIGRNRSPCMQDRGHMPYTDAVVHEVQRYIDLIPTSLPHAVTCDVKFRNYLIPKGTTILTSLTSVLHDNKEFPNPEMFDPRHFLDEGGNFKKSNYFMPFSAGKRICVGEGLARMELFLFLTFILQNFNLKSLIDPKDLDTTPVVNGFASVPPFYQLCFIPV
Method in brief: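 Signal comes from luciferase acting on luciferin released by CYP2C19-mediated hydroxylation of Luciferin-H EGE, 10uM (KM). Assay mix: 5nM enzyme, 50mM KPO4; 60 min at 37C with NADPH regeneration. Data normalized against 57uM ketoconazole.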

| SMILES | activity change, negative = inhibition [1] [%] | Potency [2] | activity change, negative = inhibition [3] [%] | activity, negative = inhibition [4] [%] | Potency [5] [µM] | Potency [6] [µM] | Potency [7] | Potency [8] | Potency [9] | Potency [10] | Potency [11] | Potency [12] | Potency [13] | outcome [14] | Potency [15] | Potency [16] | Potency [17] |
| --- | --- | --- | --- | --- | --- | --- | --- | --- | --- | --- | --- | --- | --- | --- | --- | --- | --- |
| COc1ccc(CNc2ncncc2-c2ccc(C(=O)N(C)C)cc2)c(OC)c1 | -28.8 | 15.8 µM (active) | 18.9 | -21 | > 46 | > 46 | inactive | 0.501 µM (active) | inactive | inactive | inactive | inactive | inactive | inactive |  |  |  |
| CCNc1ncc2nc(-c3ccc(F)cc3)c(=O)n(C)c2n1 | -8.75 | 0.501 µM (active) | -26 | -0.235 | > 9.22 | > 46 | inactive |  |  | inactive | inactive | inactive | inactive | inactive | inactive |  |  |
| CN(C)c1ncc2nc(-c3cc(F)cc(F)c3)c(=O)n(CCc3ccccc3)c2n1 |  | inactive |  |  | > 9.22 | > 46 |  |  |  | inactive | inactive | inactive | inactive | inactive | inactive | 2.51 µM (active) |  |
| COc1ccc2[nH]cc(CCNc3cc(-c4ccc5c(c4)OCO5)ncn3)c2c1 |  |  | 19.3 |  | > 46 | > 46 |  |  |  | 3.98 µM (active) | 3.16 µM (active) | 2.51 µM (active) | inactive | inactive |  |  |  |
| COc1ccc2[nH]cc(CCNc3ccnc(-c4ccc(N(C)C)cc4)n3)c2c1 | 11.2 | 0.631 µM (active) |  |  | > 46 | > 46 |  |  | inactive | 15.8 µM (active) | 14.1 µM (active) | inactive | inactive | inactive | inactive |  | 6.31 µM (active) |
| CN(Cc1ccco1)c1ncncc1-c1cccc(NS(C)(=O)=O)c1 | -8.59 | 15.8 µM (active) | -4.49 | 8.28 | > 46 | > 46 | inactive | 0.794 µM (active) | inactive | inactive | inactive | inactive | inactive | inactive | inactive |  |  |
| CCNc1ncc2nc(-c3ccc(Cl)cc3)c(=O)n(C)c2n1 | 23.6 | 0.398 µM (active) | 20 |  | > 9.22 | > 46 | inactive |  |  | inactive | inactive | inactive | inactive | inactive | inactive |  |  |
